According to the supplement of paper PMC10849652:
About 8,800 targets were measured; listed, in parts, are those with a hit and a random draw of the rest. About 0.5% of all pairs of compound and target were hits.

What was measured:
Test in all cases: log2 fold change, soluble protein after heating vs DMSO (PISA); higher = thermal stabilisation; K562 lysate, 10 uM; active = over 0.2 and 3.5 SD of the protein, either way, in both replicates (recomputed)
nilotinib = compound: Cc1cn(-c2cc(NC(=O)c3ccc(C)c(Nc4nccc(-c5cccnc5)n4)c3)cc(C(F)(F)F)c2)cn1 [nilotinib]
Procedure, shortened: (§1)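 Values give the log-two fold change in thermal stability against solvent controls, from duplicates. Crude K562 extract at 1 mg/mL protein, made by dounce homogenisation in PBS pH 7.4 with 1 mM MgCl2, was treated with 10 μM compound for 30 min. After 3 min heating across 48°C-58°C, aliquots were pooled, adjusted to 0.5% NP-40 at 4°C and centrifuged at 21,000xg for 90 min. The supernatant was measured by TMTpro 16plex LC-MS/MS with channel sums equalised.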

[1] = compound: Cc1nc(Nc2n[nH]c3c2CN(C(=O)N[C@H](CN(C)C)c2ccccc2)C3(C)C)c2sccc2n1
Procedure, shortened: as §1

dasatinib = compound: Cc1nc(Nc2ncc(C(=O)Nc3c(C)cccc3Cl)s2)cc(N2CCN(CCO)CC2)n1 [dasatinib]
Procedure, shortened: as §1

[2] = compound: Cc1ncc(-c2ccnc(Nc3ccc(S(C)(=O)=O)cc3)n2)n1C(C)C
Procedure, shortened: as §1

[3] = compound: Cn1cc(-c2ccc3c(c2)CCN3C(=O)Cc2cccc(C(F)(F)F)c2)c2c(N)ncnc21
Procedure, shortened: as §1

quisinostat = compound: Cn1cc(CNCC2CCN(c3ncc(C(=O)NO)cn3)CC2)c2ccccc21 [quisinostat]
Procedure, shortened: as §1

tipifarnib = compound: Cn1cncc1[C@@](N)(c1ccc(Cl)cc1)c1ccc2c(c1)c(-c1cccc(Cl)c1)cc(=O)n2C [tipifarnib]
Procedure, shortened: as §1

[4] = compound: NC(=O)Nc1cc(-c2cccc(F)c2)sc1C(=O)N[C@H]1CCCNC1
Procedure, shortened: as §1

[5] = compound: NC(=O)c1cnc(N[C@@H]2CCCC[C@@H]2N)nc1Nc1cccc(-n2nccn2)c1
Procedure, shortened: as §1

[6] = compound: NC1(c2ccc(-c3nc4ccn5c(=O)[nH]nc5c4cc3-c3ccccc3)cc2)CCC1
Procedure, shortened: as §1

[7] = compound: NCC(=O)Nc1ccc(-n2nc(C(F)(F)F)cc2-c2ccc3c(ccc4ccccc43)c2)cc1
Procedure, shortened: as §1

vorinostat = compound: O=C(CCCCCCC(=O)Nc1ccccc1)NO [vorinostat]
Procedure, shortened: as §1

silmitasertib = compound: O=C(O)c1ccc2c(c1)nc(Nc1cccc(Cl)c1)c1ccncc12 [silmitasertib]
Procedure, shortened: as §1

[8] = compound: O=C1NC(=O)C(c2cnc3ccccn23)=C1c1cn2c3c(cc(F)cc13)CN(C(=O)N1CCCCC1)CC2
Procedure, shortened: as §1

entospletinib = compound: c1cn2cc(-c3ccc4cn[nH]c4c3)nc(Nc3ccc(N4CCOCC4)cc3)c2n1 [entospletinib]
Procedure, shortened: as §1

Measured: log2 fold change

BOLA2 (UniProt Q9H3K6)
Sequence of UniProt Q9H3K6 (Q9H3K6 whole entry, looked up): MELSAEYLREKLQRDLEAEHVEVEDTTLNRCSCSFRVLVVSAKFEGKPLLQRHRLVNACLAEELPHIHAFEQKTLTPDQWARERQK
inactive: nilotinib 0.039 | [1] -0.036 | dasatinib -0.002 | [2] -0.021 | [3] 0.009 | quisinostat 0.063 | tipifarnib 0.01 | [4] -0.042 | [5] -0.013 | [6] 0.096 | [7] -0.085 | vorinostat 0.1 | silmitasertib 0.039 | [8] -0.039 | entospletinib -0.015

BORCS5 (UniProt Q969J3)
inactive: nilotinib 0.064 | [1] -0.021 | dasatinib -0.025 | [2] 0.082 | [3] -0.003 | quisinostat -0.017 | tipifarnib -0.061 | [4] -0.017 | [5] -0.029 | [6] -0.009 | [7] -0.061 | vorinostat 0.136 | silmitasertib 0.008 | [8] 0.026 | entospletinib -0.115

BAHCC1 (UniProt Q9P281)
Sequence of UniProt Q9P281 (Q9P281 whole entry, looked up): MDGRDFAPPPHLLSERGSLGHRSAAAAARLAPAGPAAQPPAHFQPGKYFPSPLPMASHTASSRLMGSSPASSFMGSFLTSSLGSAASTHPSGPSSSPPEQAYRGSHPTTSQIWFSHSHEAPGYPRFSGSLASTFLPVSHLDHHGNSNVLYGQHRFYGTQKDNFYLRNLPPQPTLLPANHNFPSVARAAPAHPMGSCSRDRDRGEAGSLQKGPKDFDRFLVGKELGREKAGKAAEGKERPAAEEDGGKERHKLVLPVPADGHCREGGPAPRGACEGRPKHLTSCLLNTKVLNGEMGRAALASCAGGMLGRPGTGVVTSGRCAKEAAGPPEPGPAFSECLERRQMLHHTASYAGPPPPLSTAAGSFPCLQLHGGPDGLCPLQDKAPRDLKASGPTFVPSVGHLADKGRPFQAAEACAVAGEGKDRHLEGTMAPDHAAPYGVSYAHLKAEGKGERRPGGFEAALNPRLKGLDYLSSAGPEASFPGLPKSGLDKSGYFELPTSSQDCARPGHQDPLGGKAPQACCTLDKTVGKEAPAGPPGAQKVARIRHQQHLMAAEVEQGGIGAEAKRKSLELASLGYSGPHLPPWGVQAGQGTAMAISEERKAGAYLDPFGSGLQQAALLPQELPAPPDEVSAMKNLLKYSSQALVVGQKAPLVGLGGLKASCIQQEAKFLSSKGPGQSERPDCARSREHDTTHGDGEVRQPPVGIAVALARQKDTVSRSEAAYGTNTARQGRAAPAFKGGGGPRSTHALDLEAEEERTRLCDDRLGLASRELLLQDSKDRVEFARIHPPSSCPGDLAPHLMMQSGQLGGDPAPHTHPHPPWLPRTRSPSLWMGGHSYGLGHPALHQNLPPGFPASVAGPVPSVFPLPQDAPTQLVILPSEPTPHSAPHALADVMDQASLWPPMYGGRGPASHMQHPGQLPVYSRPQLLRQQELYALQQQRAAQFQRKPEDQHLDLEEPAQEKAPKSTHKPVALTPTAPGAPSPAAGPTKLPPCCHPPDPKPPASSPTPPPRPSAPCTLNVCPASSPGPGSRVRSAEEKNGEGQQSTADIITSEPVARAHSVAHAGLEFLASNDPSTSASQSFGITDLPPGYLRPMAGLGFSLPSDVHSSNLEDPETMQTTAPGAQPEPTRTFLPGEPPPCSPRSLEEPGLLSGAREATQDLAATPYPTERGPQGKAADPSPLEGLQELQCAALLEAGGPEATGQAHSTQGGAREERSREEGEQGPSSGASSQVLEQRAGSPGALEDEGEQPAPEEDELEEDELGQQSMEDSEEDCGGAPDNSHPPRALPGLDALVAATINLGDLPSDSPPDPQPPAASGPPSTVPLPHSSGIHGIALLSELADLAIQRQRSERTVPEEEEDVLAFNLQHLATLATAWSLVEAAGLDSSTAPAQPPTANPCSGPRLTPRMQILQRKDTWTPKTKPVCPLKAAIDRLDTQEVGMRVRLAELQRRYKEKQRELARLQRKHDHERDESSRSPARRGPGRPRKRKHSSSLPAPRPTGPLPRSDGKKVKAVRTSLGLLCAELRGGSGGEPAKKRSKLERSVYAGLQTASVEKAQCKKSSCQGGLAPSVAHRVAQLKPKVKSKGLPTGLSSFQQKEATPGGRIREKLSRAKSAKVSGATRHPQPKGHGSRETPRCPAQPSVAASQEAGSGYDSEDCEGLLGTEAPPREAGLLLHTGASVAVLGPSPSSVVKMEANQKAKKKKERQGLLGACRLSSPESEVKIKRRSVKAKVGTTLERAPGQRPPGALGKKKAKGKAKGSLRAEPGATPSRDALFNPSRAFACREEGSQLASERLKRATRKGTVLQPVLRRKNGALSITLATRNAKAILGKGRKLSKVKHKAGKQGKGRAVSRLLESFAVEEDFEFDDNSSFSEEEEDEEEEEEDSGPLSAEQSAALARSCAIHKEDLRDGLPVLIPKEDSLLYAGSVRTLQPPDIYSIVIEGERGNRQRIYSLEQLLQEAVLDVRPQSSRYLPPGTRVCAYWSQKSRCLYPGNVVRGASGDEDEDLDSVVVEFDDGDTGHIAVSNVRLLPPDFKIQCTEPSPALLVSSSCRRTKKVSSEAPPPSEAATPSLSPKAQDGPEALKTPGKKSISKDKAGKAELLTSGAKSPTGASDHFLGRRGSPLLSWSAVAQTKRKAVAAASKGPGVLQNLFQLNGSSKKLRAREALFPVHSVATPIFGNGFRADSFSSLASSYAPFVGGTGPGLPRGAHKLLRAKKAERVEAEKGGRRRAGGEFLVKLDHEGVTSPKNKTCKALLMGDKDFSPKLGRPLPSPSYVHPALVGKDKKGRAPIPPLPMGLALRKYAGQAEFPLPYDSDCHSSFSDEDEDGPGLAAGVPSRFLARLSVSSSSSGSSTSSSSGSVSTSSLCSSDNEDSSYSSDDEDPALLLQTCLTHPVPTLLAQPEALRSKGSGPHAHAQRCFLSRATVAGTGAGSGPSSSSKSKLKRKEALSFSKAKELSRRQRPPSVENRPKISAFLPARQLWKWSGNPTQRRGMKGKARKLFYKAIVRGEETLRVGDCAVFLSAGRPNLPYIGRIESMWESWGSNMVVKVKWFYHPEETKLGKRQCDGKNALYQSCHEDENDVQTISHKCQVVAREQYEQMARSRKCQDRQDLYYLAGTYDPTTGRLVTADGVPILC
inactive: nilotinib -0.191 | [1] 0.019 | dasatinib -0.144 | [2] -0.141 | [3] -0.039 | quisinostat -0.328 | tipifarnib 0.031 | [4] -0.053 | [5] 0.021 | [6] 0.07 | [7] 0.009 | vorinostat -0.082 | silmitasertib -0.086 | [8] -0.158 | entospletinib -0.069

CDC40 (UniProt O60508)
inactive: nilotinib -0.015 | [1] -0.026 | dasatinib -0.005 | [2] 0.039 | [3] 0.058 | quisinostat -0.138 | tipifarnib 0.046 | [4] 0.02 | [5] 0.063 | [6] 0.097 | [7] 0.029 | vorinostat 0.08 | silmitasertib 0.015 | [8] 0.005 | entospletinib 0.014

CAD (UniProt P27708)
inactive: nilotinib 0.004 | [1] 0.013 | dasatinib -0.094 | [2] -0.001 | [3] 0.038 | quisinostat -0.02 | tipifarnib -0.005 | [4] 0.023 | [5] -0.006 | [6] 0.004 | [7] 0.012 | vorinostat -0.067 | silmitasertib 0.026 | [8] 0.008 | entospletinib 0

CARD11 (UniProt Q9BXL7)
Sequence of UniProt Q9BXL7 (Q9BXL7 whole entry, looked up): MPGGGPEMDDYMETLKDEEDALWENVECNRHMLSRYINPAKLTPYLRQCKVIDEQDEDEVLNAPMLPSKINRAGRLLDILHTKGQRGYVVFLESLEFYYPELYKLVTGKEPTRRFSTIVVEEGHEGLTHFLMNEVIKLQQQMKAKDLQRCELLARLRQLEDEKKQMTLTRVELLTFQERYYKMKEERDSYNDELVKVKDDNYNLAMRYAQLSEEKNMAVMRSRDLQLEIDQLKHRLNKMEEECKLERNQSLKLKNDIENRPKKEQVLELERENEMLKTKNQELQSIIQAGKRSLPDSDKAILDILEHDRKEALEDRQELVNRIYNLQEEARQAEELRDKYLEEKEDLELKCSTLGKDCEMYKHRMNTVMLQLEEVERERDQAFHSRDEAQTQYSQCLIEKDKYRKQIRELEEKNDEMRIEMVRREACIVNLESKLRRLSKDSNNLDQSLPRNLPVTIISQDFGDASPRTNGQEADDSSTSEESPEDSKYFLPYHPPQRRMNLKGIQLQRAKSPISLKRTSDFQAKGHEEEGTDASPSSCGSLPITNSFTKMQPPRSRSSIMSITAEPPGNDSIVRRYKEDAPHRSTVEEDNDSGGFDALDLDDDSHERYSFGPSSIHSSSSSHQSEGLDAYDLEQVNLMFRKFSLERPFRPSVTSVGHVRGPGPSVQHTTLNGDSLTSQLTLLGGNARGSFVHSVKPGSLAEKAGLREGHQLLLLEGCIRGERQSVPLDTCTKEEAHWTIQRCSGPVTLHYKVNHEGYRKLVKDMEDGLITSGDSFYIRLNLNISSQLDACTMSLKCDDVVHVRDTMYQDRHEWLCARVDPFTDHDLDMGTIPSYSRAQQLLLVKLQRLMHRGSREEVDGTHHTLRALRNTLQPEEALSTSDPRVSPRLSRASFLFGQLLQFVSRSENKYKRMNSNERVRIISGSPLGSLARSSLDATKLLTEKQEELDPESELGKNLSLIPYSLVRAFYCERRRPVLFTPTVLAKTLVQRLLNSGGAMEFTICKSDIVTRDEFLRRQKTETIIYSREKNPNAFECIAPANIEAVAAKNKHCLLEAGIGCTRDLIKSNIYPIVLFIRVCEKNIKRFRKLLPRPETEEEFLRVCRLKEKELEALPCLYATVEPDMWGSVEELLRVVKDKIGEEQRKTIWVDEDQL
inactive: nilotinib -0.047 | [1] 0.04 | dasatinib -0.053 | [2] 0.043 | [3] 0.004 | quisinostat -0.031 | tipifarnib -0.015 | [4] 0.025 | [5] 0.048 | [6] 0.009 | [7] -0.113 | silmitasertib 0.001 | [8] 0.004 | entospletinib -0.031
active: vorinostat -0.406

CASP6 (UniProt P55212)
inactive: nilotinib 0.018 | [1] 0.017 | dasatinib 0.005 | [2] -0.026 | [3] -0.001 | quisinostat 0.013 | tipifarnib -0.027 | [4] -0.034 | [5] 0.003 | [6] 0.023 | [7] -0.014 | vorinostat -0.049 | silmitasertib 0.045 | [8] -0.018 | entospletinib -0.01

ATAD3B (UniProt Q5T9A4)
Sequence of UniProt Q5T9A4 (Q5T9A4 whole entry, looked up): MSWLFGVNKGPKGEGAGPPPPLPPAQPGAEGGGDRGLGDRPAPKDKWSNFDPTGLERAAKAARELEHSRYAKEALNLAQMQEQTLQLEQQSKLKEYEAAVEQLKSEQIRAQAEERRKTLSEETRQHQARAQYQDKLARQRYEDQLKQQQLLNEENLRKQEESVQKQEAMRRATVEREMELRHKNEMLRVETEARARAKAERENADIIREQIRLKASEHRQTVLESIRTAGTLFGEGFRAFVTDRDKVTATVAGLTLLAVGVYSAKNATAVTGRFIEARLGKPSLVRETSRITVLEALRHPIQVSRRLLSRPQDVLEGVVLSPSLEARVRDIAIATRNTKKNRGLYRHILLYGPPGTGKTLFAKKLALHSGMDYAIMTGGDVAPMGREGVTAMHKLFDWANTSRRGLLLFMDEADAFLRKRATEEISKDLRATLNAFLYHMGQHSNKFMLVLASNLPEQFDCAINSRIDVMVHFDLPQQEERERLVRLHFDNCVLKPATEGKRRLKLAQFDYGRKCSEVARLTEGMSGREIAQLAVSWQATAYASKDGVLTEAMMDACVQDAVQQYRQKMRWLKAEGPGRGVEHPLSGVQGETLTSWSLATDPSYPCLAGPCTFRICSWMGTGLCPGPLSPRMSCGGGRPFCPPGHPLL
inactive: nilotinib -0.017 | [1] 0.019 | dasatinib 0.01 | [2] -0.026 | [3] 0.046 | quisinostat 0.018 | tipifarnib -0.004 | [4] 0.051 | [5] -0.006 | [6] 0.006 | [7] -0.128 | vorinostat 0.132 | silmitasertib 0.015 | [8] -0.057 | entospletinib 0.012

C18orf32 (UniProt Q8TCD1)
Sequence of UniProt Q8TCD1 (Q8TCD1 whole entry, looked up): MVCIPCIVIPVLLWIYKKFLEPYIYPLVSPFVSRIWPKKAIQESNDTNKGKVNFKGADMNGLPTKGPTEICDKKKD
inactive: nilotinib 0.058 | [1] -0.078 | dasatinib -0.026 | [2] 0.072 | [3] 0.167 | quisinostat 0.027 | tipifarnib 0.093 | [4] -0.11 | [5] -0.084 | [6] 0.062 | [7] 0.004 | silmitasertib -0.021 | [8] 0.017 | entospletinib -0.071
active: vorinostat -0.486

BCAR1 isoform 6 (UniProt P56945)
inactive: nilotinib -0.021 | [1] -0.015 | dasatinib 0.001 | [2] -0.068 | [3] 0.018 | quisinostat 0.021 | tipifarnib -0.006 | [4] 0.016 | [5] -0.009 | [6] 0.008 | [7] 0.056 | vorinostat -0.032 | silmitasertib 0.002 | [8] -0.004 | entospletinib -0.083

CDK13 (UniProt Q14004)
inactive: nilotinib -0.081 | [1] 0 | dasatinib 0.004 | [2] -0.051 | [3] 0.005 | quisinostat 0.068 | tipifarnib 0.032 | [4] -0.039 | [5] 0.033 | [6] 0.131 | [7] -0.089 | vorinostat -0.088 | silmitasertib 0.093 | [8] -0.012 | entospletinib -0.013

ATXN2 (UniProt Q99700)
active: vorinostat -0.282
inactive: nilotinib -0.04 | [1] 0.023 | dasatinib 0.023 | [2] -0.003 | [3] 0.047 | quisinostat -0.065 | tipifarnib 0.014 | [4] 0.045 | [5] 0.011 | [6] -0.028 | [7] 0.024 | silmitasertib -0.01 | [8] -0.005 | entospletinib -0.008

CAMK2B (UniProt Q13554)
active: [1] 0.399
inactive: nilotinib -0.026 | dasatinib -0.055 | [2] 0.026 | [3] 0.023 | quisinostat -0.205 | tipifarnib -0.035 | [4] 0.295 | [5] 0.089 | [6] -0.045 | [7] 0.014 | vorinostat -0.133 | silmitasertib -0.017 | [8] 0.056 | entospletinib -0.02

ATM (UniProt Q13315)
inactive: nilotinib -0.019 | [1] -0.019 | dasatinib -0.071 | [2] 0.084 | [3] 0.038 | quisinostat 0.039 | tipifarnib 0.009 | [4] 0.009 | [5] 0.039 | [6] 0.008 | [7] 0.058 | vorinostat -0.093 | silmitasertib 0.118 | [8] -0.033 | entospletinib 0.036

CHD4 isoform 2 (UniProt Q14839)
active: vorinostat -0.284
inactive: nilotinib 0.006 | [1] 0.008 | dasatinib -0.011 | [2] -0.006 | [3] 0.015 | quisinostat -0.038 | tipifarnib -0.008 | [4] 0.031 | [5] 0.01 | [6] 0.001 | [7] 0.023 | silmitasertib -0.006 | [8] 0.015 | entospletinib -0.01

CEP76 (UniProt Q8TAP6)
active: quisinostat -0.241
inactive: nilotinib -0.005 | [1] -0.021 | dasatinib -0.002 | [2] -0.021 | [3] -0.005 | tipifarnib 0.006 | [4] -0.01 | [5] -0.015 | [6] -0.02 | [7] -0.1 | vorinostat -0.055 | silmitasertib 0.027 | [8] -0.051 | entospletinib 0.039

CFDP1 (UniProt Q9UEE9)
inactive: nilotinib -0.008 | [1] 0.051 | dasatinib 0.029 | [2] 0.035 | [3] 0.009 | quisinostat -0.102 | tipifarnib 0.013 | [4] -0.038 | [5] -0.013 | [6] -0.026 | [7] -0.009 | vorinostat 0.095 | silmitasertib -0.05 | [8] -0.078 | entospletinib -0.012

BAG4 (UniProt O95429)
inactive: nilotinib -0.154 | [1] -0.039 | dasatinib 0.027 | [2] 0.014 | [3] 0.015 | quisinostat 0.019 | tipifarnib -0.011 | [4] 0.01 | [5] 0.018 | [6] 0.038 | [7] -0.013 | vorinostat 0.03 | silmitasertib -0.067 | [8] -0.025 | entospletinib 0.007

BRAT1 (UniProt Q6PJG6)
active: vorinostat -0.32
inactive: nilotinib 0.031 | [1] -0.016 | dasatinib -0.046 | [2] 0.01 | [3] 0.046 | quisinostat -0.07 | tipifarnib 0 | [4] 0.008 | [5] 0.047 | [6] -0.017 | [7] 0.015 | silmitasertib -0.002 | [8] -0.013 | entospletinib 0.004

CASC4 (UniProt Q6P4E1)
Sequence of UniProt Q6P4E1 (Q6P4E1 whole entry, looked up): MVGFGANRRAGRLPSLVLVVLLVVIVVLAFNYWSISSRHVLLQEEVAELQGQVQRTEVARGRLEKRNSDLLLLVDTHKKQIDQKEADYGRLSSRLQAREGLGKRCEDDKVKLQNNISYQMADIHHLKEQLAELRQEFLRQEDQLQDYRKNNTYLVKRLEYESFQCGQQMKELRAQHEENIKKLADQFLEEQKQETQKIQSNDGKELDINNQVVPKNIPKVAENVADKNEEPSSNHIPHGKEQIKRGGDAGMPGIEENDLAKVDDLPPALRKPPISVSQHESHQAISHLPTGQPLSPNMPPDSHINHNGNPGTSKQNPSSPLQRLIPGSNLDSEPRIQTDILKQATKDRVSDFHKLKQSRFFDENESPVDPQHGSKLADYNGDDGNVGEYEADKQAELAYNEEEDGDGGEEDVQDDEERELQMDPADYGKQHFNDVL
inactive: nilotinib -0.072 | [1] -0.006 | dasatinib 0.037 | [2] 0.053 | [3] 0.029 | quisinostat 0.021 | tipifarnib -0.033 | [4] -0.024 | [5] 0.035 | [6] -0.011 | [7] -0.034 | vorinostat 0.02 | silmitasertib 0.019 | [8] 0.025 | entospletinib -0.029

CBFA2T3 (UniProt O75081)
active: vorinostat -0.4
inactive: nilotinib -0.018 | [1] 0.02 | dasatinib -0.026 | [2] -0.019 | [3] -0.008 | quisinostat -0.07 | tipifarnib -0.047 | [4] 0.043 | [5] 0 | [6] 0.001 | [7] -0.004 | silmitasertib 0.009 | [8] -0.019 | entospletinib -0.012
